For 20 compounds, outcome and AC50 results are on record in PubChem BioAssay (EPA / NIEHS).

Results filed as inconclusive are left out. The source made the active and inactive calls. How the source made its calls: active means hit-call score of the fitted dose curve at least 0.9, where 1 is the maximum; inconclusive means response in the unintended direction; inactive means score below 0.9.

Assay [1] can be described thus: TOX21_p53_BLA_p2_viability: Viability Assessment in the Tox21 HCT-116 p53 Agonism Beta-lactamase Assay, Phase 2 (AID 2283591).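 Further: compound exposure lasted 16 h at 37 °C; actives lower the ATP signal meaning cytotoxicity.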 The method in brief: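 HCT-116 p53-bla cells (4000/well) rested 5 h at 37C, then received compounds in DMSO (217-fold dilution) for 16 h at 37C, 5% CO2. After the CCF4 read, CellTiter-Glo was added; ATP luminescence was read after 30 min at room temperature.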

In assay [2] the target is Cellular tumor antigen p53 (Homo sapiens) (UniProt P04637). The assay is described as follows: TOX21_p53_BLA_p2_ratio: Tox21 HCT-116 p53 Agonism Beta-lactamase Assay, Ratio, Phase 2 (AID 2283592). In a few lines: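 Read-out is the blue/green (460/530 nm, 405 nm excitation) ratio after 2 h CCF4-AM loading, fitted as gain versus DMSO. Compounds, pinned at 217-fold dilution from DMSO stocks, stayed 16 h on HCT-116 beta-lactamase reporter cells seeded 5 h earlier.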
Cellular tumor antigen p53 (Homo sapiens), sequence (P04637 whole entry, looked up): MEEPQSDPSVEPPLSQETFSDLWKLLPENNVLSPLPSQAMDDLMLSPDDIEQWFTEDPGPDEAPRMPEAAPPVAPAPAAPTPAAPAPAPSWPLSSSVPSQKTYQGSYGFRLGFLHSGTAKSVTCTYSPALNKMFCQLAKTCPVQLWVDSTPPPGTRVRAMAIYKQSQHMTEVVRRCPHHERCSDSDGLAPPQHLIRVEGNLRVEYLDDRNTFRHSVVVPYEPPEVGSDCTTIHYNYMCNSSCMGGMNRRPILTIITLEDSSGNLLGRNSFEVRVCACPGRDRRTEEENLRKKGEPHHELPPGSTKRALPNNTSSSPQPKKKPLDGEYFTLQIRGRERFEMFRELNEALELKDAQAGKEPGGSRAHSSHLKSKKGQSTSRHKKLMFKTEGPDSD

The nature of assay [3]: TOX21_p53_BLA_p3_viability: Viability Assessment in the Tox21 HCT-116 p53 Agonism Beta-lactamase Assay, Phase 3 (AID 2283593).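 Further: cells exposed to compound for 16 h before reading.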 In a few lines:
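HCT-116 cells (4000/well) rested 5 h at 37C, then got DMSO compounds by pin tool (217-fold dilution) for 16 h at 37C, 5% CO2. After the bla read, CellTiter-Glo was added and luminescence read at 30 min, room temperature.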

The target in assay [4] is Cellular tumor antigen p53 (Homo sapiens) (UniProt P04637). The assay is described as follows: TOX21_p53_BLA_p3_ratio: Tox21 HCT-116 p53 Agonism Beta-lactamase Assay, Ratio, Phase 3 (AID 2283596). The method in brief:
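Cells were seeded at 4000/well, rested 5 h at 37C, then dosed with DMSO compound solutions (217-fold dilution) for 16 h. CCF4-AM substrate was loaded for 2 h at room temperature, and the 460/530 nm emission ratio was fitted for gain of signal versus DMSO.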

Assay [5] in a line: TOX21_p53_BLA_p4_viability: Viability Assessment in the Tox21 HCT-116 p53 Agonism Beta-lactamase Assay, Phase 4 (AID 2283597).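 Further: hits lower the luminescence signal meaning cytotoxicity.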 In a few lines:
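Cytotoxicity as reduced cellular ATP (CellTiter-Glo luminescence, 30 min room temperature), measured in the same wells following the CCF4 FRET p53 reading. Human HCT-116 cells received compounds in DMSO (217-fold dilution) for 16 h.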

The target of assay [6] is Cellular tumor antigen p53 (Homo sapiens) (UniProt P04637). Kind of assay: TOX21_p53_BLA_p5_ratio: Tox21 HCT-116 p53 Agonism Beta-lactamase Assay, Ratio, Phase 5 (AID 2283599). In a few lines:
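HCT-116 cells carrying a p53-inducible beta-lactamase reporter were seeded at 4000 cells/well and dosed after 5 h with compound in DMSO (217-fold dilution). After 16 h at 37C, CCF4-AM substrate was added for 2 h, and the 460/530 nm emission ratio was scored as gain-of-signal versus DMSO.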

Assay [7] can be described thus: TOX21_p53_BLA_p5_viability: Viability Assessment in the Tox21 HCT-116 p53 Agonism Beta-lactamase Assay, Phase 5 (AID 2283600). In a few lines: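 Viability came from CellTiter-Glo ATP luminescence, read after 30 min at room temperature. Before this, HCT-116 p53-bla cells (4000/well) had 16 hours of compound exposure at 37C, with DMSO stocks diluted 217-fold on transfer.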

For assay [8], the target named is Cellular tumor antigen p53 (Homo sapiens) (UniProt P04637). Kind of assay: TOX21_p53_BLA_p4_ratio: Tox21 HCT-116 p53 Agonism Beta-lactamase Assay, Ratio, Phase 4 (AID 2283601). The method in brief:
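HCT116 cells carrying an inducible beta-lactamase reporter were plated at 4000 cells/well, rested 5 h, then exposed to compounds in DMSO (217-fold dilution) for 16 h at 37C. CCF4-AM substrate was loaded 2 h at room temperature; 460/530 nm emission ratio scored gain-of-signal versus DMSO.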

A word on the AC50: it is the midpoint of the concentration-response curve, whichever way the signal moves.

As for `CCc1c2c(nc3ccc(OC(=O)N4CCC(N5CCCCC5)CC4)cc13)-c1cc3c(c(=O)n1C2)COC(=O)[C@]3(O)CC`, the call in assay [1], in assay [3], in assay [5] and in assay [7] was inactive. For the same compound, the AC50 in assay [2] was 5.56 µM (active); in assay [4], 5.37 µM (active); in assay [6], 7.41 µM (active); in assay [8], 11.3 µM (active).

Take `Cc1c(-c2ccccc2)oc2c(C(=O)OCCN3CCCCC3)cccc2c1=O`: the result in assay [1], in assay [2], in assay [3], in assay [4], in assay [5] and in assay [6] was inactive. In addition, the outcome in assay [7] and in assay [8] was inactive.

In the case of `COc1cc(C(=O)OCCCN2CCCN(CCCOC(=O)c3cc(OC)c(OC)c(OC)c3)CC2)cc(OC)c1OC`, the outcome in assay [1], in assay [2], in assay [3], in assay [4], in assay [5] and in assay [6] was inactive. Also, the compound was classed as inactive in assay [7] and in assay [8].

On to `CC[C@@H](C(=O)[C@@H](C)[C@@H](O)[C@H](C)CCc1ccc(C)c(O)c1C(=O)O)[C@H]1O[C@](CC)([C@H]2CC[C@](O)(CC)[C@H](C)O2)C[C@@H]1C`, for which the AC50 in assay [1] is 23 µM (active); in assay [2], 17.2 µM (active); in assay [3], 23 µM (active); in assay [4] it was 30.3 µM (active); in assay [5], 31.1 µM (active); in assay [6] it was 36.2 µM (active). Besides, the figures for the AC50 in assay [7] and in assay [8] were 31.4 µM (active) and 14.6 µM (active), respectively.

Take `COCC1=C(C(=O)OC(C)OC(=O)OC(C)C)N2C(=O)[C@@H](NC(=O)/C(=N\OC)c3csc(N)n3)[C@H]2SC1` (stereo not given in full): the outcome in assay [1], in assay [2], in assay [3], in assay [4], in assay [5] and in assay [6] was inactive. Also, the compound was classed as inactive in assay [7] and in assay [8].

Turning to `CC(C)(C)C(=O)O`, the result in assay [1], in assay [2], in assay [3], in assay [4], in assay [5] and in assay [6] was inactive. For the same compound, the result in assay [7] and in assay [8] was inactive.

Turning to `CCCCOc1ccc(C(=O)CCN2CCCCC2)cc1`, the compound was called inactive in assay [1], in assay [2], in assay [3], in assay [4], in assay [6] and in assay [7]. For the same compound, in assay [8], the outcome was inactive. The AC50 in assay [5] was 6.37 µM (active).

Consider `CCn1cc(C(=O)O)c(=O)c2cc(F)c(N3CCNC(C)C3)c(F)c21` (stereo not given), for which the compound was classed as inactive in assay [1], in assay [2], in assay [3], in assay [4], in assay [5] and in assay [6]. The call in assay [7] and in assay [8] was inactive.

On to `CCOC(=O)Oc1c(OC)cc(C(=O)O[C@@H]2C[C@@H]3CN4CCc5c([nH]c6cc(OC)ccc56)[C@H]4C[C@@H]3[C@H](C(=O)OC)[C@H]2OC)cc1OC`, for which the outcome in assay [1], in assay [2], in assay [3], in assay [4], in assay [5] and in assay [6] was inactive. Also, the call in assay [7] and in assay [8] was inactive.

In the case of `COc1ccccc1/C=C/C=O`, the outcome in assay [1], in assay [2], in assay [3], in assay [4], in assay [5] and in assay [6] was inactive. Further, the compound was classed as inactive in assay [7] and in assay [8].

Turning to `Cc1cnc(C(=O)O)c[n+]1[O-]`, the result in assay [1], in assay [2], in assay [3], in assay [4], in assay [5] and in assay [6] was inactive. Moreover, the compound was called inactive in assay [7] and in assay [8].

As to `COc1ccc(CN2CCN(C(c3ccc(F)cc3)c3ccc(F)cc3)CC2)c(OC)c1OC`, the AC50 in assay [1], in assay [3] and in assay [5] was 23 µM (active) throughout. Moreover, the result in assay [2], in assay [4], in assay [6], in assay [7] and in assay [8] was inactive.

Take `CCOc1ccc(Cc2nccc3cc(OCC)c(OCC)cc23)cc1OCC`: the result in assay [1], in assay [2], in assay [3], in assay [4], in assay [5] and in assay [6] was inactive. Moreover, the call in assay [7] and in assay [8] was inactive.

On to `CCCCCCCCCCOCC(O)CN` (stereo not given), for which the AC50 was 36.8 µM (active) in assay [1], 36.8 µM (active) in assay [5] and 42.9 µM (active) in assay [8]. In addition, the outcome in assay [2], in assay [3], in assay [4], in assay [6] and in assay [7] was inactive.

`COc1cc2[nH]c(=O)[nH]c(=O)c2cc1OC`: the outcome in assay [1], in assay [2], in assay [3], in assay [4], in assay [5] and in assay [6] was inactive. In addition, the result in assay [7] and in assay [8] was inactive.

On to `CCCCCCCC/C=C\CCCCCCCC(=O)NCc1ccc(O)c(OC)c1`, for which the result in assay [1], in assay [2], in assay [4], in assay [5], in assay [6] and in assay [7] was inactive. Besides, in assay [8], the outcome was inactive. In addition, the AC50 in assay [3] was 41.5 µM (active).

With `CC(C)Oc1ccc2c(=O)c(-c3ccccc3)coc2c1`, the call in assay [1], in assay [2], in assay [3], in assay [4], in assay [5] and in assay [6] was inactive. For the same compound, the result in assay [7] and in assay [8] was inactive.

Regarding `O=C(O)Cc1sc(-c2ccccc2)nc1-c1ccc(Cl)cc1`, the result in assay [1], in assay [2], in assay [3], in assay [4], in assay [5] and in assay [6] was inactive. Besides, the call in assay [7] and in assay [8] was inactive.

As for `COC(=O)C1=C(C)NC(C)=C(C(=O)OCCCN2CCC(c3ccccc3)(c3ccccc3)CC2)C1c1cccc([N+](=O)[O-])c1` (stereo not given), the AC50 in assay [1] was 32.9 µM (active); in assay [2], 42 µM (active); in assay [3] it was 36 µM (active); in assay [4], 36.8 µM (active); in assay [5] it was 28.8 µM (active); in assay [6], 43.6 µM (active). The values for the AC50 in assay [7] and in assay [8] were 37.4 µM (active) and 42.8 µM (active), respectively.

For `CCCCCCCCCCCCCCCCCC(=O)OC[C@@H](O)[C@H]1OC[C@H](O)[C@H]1O`, the outcome in assay [1], in assay [2], in assay [3], in assay [4], in assay [5] and in assay [6] was inactive. For the same compound, the outcome in assay [7] and in assay [8] was inactive.
